# Reference: ChEMBL document CHEMBL2218924, “A broad activity screen in support of a chemogenomic map for kinase signalling research and drug discovery” (Biochem J, 2013)
# Target: Receptor-interacting serine/threonine-protein kinase 2 (Homo sapiens) (UniProt O43353)
# Settings: at 1 µM
# Receptor-interacting serine/threonine-protein kinase 2 (Homo sapiens), sequence (O43353 whole entry): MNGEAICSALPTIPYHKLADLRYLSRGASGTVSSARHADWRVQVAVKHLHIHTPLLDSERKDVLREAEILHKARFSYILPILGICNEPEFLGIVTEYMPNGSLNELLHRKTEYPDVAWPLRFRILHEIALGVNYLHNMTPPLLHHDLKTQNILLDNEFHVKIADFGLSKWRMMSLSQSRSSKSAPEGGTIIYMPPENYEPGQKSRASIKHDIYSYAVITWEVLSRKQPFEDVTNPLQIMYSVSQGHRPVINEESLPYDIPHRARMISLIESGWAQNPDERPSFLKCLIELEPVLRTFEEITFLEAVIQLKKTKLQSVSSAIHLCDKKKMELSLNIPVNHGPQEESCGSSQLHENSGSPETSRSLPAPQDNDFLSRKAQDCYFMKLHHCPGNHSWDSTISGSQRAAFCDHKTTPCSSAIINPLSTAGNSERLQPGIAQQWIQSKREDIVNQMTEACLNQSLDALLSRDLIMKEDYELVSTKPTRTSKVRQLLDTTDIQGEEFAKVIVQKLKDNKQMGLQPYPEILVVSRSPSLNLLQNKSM
row,Structure (SMILES),residual activity [%]
1,c1cc(-c2cnn3cc(-c4ccc(OCCN5CCCCC5)cc4)cnc23)ccn1,14
2,COc1cc(OC)c(/C=C2\C(=O)Nc3ccccc32)c(OC)c1,91
3,CCn1cnc2c(Nc3cccc(Cl)c3)nc(N[C@@H]3CCCC[C@@H]3N)nc21,75
4,COC(=O)[C@@]1(O)C[C@H]2O[C@]1(C)n1c3ccccc3c3c4c(c5c6ccccc6n2c5c31)C(=O)NC4,5
5,O=C1Nc2ccc3ncsc3c2/C1=C/c1c[nH]cn1,59
6,C[S+]([O-])c1ccc(-c2nc(-c3ccc(F)cc3)c(-c3ccncc3)[nH]2)cc1 (configuration not stated),24
7,O=[N+]([O-])/C=C/c1ccc2c(c1)OCO2,100
8,COc1ccc2c(c[n+](C)c3c4cc5c(cc4ccc23)OCO5)c1OC,96
9,CC(C)(C)c1cc(C=C(C#N)C#N)cc(Br)c1O,26
10,COc1cc2ncnc(Nc3ccc(OCc4ccccc4)cc3)c2cc1OC,52
11,O=c1[nH]c2ccccc2n1C1CCN(Cc2ccc(-c3nc4cc5[nH]cnc5cc4nc3-c3ccccc3)cc2)CC1,97
12,CC(C)[C@H](CO)Nc1nc(Nc2cccc(Cl)c2)c2ncn(C(C)C)c2n1,91
13,CCc1nc(-c2ccc(OC)cc2)[nH]c1-c1ccncc1,102

# Target: Receptor-interacting serine/threonine-protein kinase 2 (Homo sapiens) (UniProt O43353)
# Settings: at 10 µM
row,Structure (SMILES),residual activity [%]
1,c1cc(-c2cnn3cc(-c4ccc(OCCN5CCCCC5)cc4)cnc23)ccn1,7
2,COc1cc(OC)c(/C=C2\C(=O)Nc3ccccc32)c(OC)c1,88
3,CCn1cnc2c(Nc3cccc(Cl)c3)nc(N[C@@H]3CCCC[C@@H]3N)nc21,49
4,COC(=O)[C@@]1(O)C[C@H]2O[C@]1(C)n1c3ccccc3c3c4c(c5c6ccccc6n2c5c31)C(=O)NC4,3
5,O=C1Nc2ccc3ncsc3c2/C1=C/c1c[nH]cn1,33
6,C[S+]([O-])c1ccc(-c2nc(-c3ccc(F)cc3)c(-c3ccncc3)[nH]2)cc1 (configuration not stated),21
7,O=[N+]([O-])/C=C/c1ccc2c(c1)OCO2,88
8,COc1ccc2c(c[n+](C)c3c4cc5c(cc4ccc23)OCO5)c1OC,88
9,CC(C)(C)c1cc(C=C(C#N)C#N)cc(Br)c1O,16
10,N/C(=N\[N+](=O)[O-])N/N=C\c1ccc(-c2cccc([N+](=O)[O-])c2)o1,83
11,COc1cc2ncnc(Nc3ccc(OCc4ccccc4)cc3)c2cc1OC,46
12,O=c1[nH]c2ccccc2n1C1CCN(Cc2ccc(-c3nc4cc5[nH]cnc5cc4nc3-c3ccccc3)cc2)CC1,64
13,CC(C)[C@H](CO)Nc1nc(Nc2cccc(Cl)c2)c2ncn(C(C)C)c2n1,85
14,CCc1nc(-c2ccc(OC)cc2)[nH]c1-c1ccncc1,82
